Measurements reported in PubChem BioAssay AID602295 (Broad Institute, 2012).
Active and inactive are the calls of the source.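 The calls were made as follows: active = every separate test run called active, meaning the signal drops and a potency is fitted within twice the top valid dose; inconclusive = runs disagree, poor fit, or flat partial inhibition; inactive = all runs inactive, flat, opposite direction or too weak.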

molecular target: Mitogen-activated protein kinase 3 (Homo sapiens) (UniProt P27361); test: inhibition of MAPK3 kinase activity – biochemical, ADP-Glo luminescence, cherry pick, set 2, selectivity assay for Dyrk1A inhibitor NFAT project, dose response (AID 602295); conditions: ERK1 kinase, 120 min; series mostly up to 10 µM
Sequence (P27361 whole entry, looked up): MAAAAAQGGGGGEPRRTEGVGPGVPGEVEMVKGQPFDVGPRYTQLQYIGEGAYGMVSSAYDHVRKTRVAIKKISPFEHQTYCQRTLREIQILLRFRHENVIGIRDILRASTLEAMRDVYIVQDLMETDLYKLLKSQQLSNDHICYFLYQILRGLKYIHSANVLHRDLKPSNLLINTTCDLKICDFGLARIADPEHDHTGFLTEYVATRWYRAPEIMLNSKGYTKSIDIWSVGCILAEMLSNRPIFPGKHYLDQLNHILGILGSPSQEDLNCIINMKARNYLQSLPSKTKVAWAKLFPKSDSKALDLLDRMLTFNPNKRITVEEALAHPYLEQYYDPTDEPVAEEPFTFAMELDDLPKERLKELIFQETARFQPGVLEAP

outcome, inactive:
c1coc(CCNc2ncnc3ccc(-c4ccc5c(c4)OCO5)cc23)c1, c1cncc(CNc2nccc(-c3ccc4cn[nH]c4c3)n2)c1, Cc1ccnc(NC(=O)c2cccc(S(=O)(=O)N3CCN(c4ccccc4)CC3)c2)c1, Clc1ccc(Nc2nccc(-c3ccc4c(c3)OCO4)n2)cc1, Clc1ccc(CNc2ccnc(-c3ccc4[nH]ncc4c3)n2)cc1Cl, c1nc(NCC2CCCOC2)c2cc(-c3ccc4c(c3)OCO4)ccc2n1 (stereo not drawn), c1nc(NCC2CCCC2)c2cc(-c3ccc4c(c3)OCO4)ccc2n1, c1cncc(CNc2ccnc(-c3ccc4cn[nH]c4c3)n2)c1, Clc1ccc(CNc2nccc(-c3ccc4c(c3)OCO4)n2)cc1Cl, Brc1ccc(CNc2nccc(-c3ccc4c(c3)OCO4)n2)cc1Br, CCOC(=O)c1ccc(-c2ccc3ncnc(N(C)Cc4sccc4C)c3c2)o1, Cc1ccc(CNc2ncnc3ccc(-c4ccoc4C)cc23)o1, Cc1nc(CN(C)c2ncnc3ccc(-c4ccc5c(c4)OCO5)cc23)cs1, COCCNC(=O)c1ccc2c(c1)nc(C)n2-c1cccc(F)c1, Clc1ccc(CNc2nccc(-c3ccc4[nH]ncc4c3)n2)cc1Cl, CSCC(=O)Nc1nc(-c2ccc3c(c2)OCCO3)cs1, Clc1cc(Cl)cc(CNc2cc(-c3ccc4c(c3)OCO4)ncn2)c1, COc1ccc2c(Cl)c(C(=O)NCc3ccco3)sc2c1, O=C(NCc1ccco1)c1sc2ccccc2c1Cl, O=C(Nc1nc(-c2ccc3c(c2)OCCO3)cs1)c1ccco1, Clc1ccc(CNc2ncncc2-c2ccc3c(c2)OCO3)cc1, Clc1ccc(CNc2cc(-c3ccc4c(c3)OCO4)ncn2)cc1, CC1Cc2ccccc2N1c1ncnc2nc[nH]c12 (stereo not drawn), Cc1nc(CNc2ncnc3ccc(-c4ccoc4)cc23)cs1, O=c1cc(-c2ccccc2Cl)oc2c(NS(=O)(=O)c3ccccc3C(F)(F)F)ccc(O)c12, N#Cc1c(C(F)(F)F)cc(-c2cccc(Cl)c2)[nH]c1=O, c1csc(CCNc2ncnc3ccc(-c4ccc5c(c4)OCO5)cc23)c1, CCCC(=O)Nc1nc(-c2ccc3c(c2)OCCO3)cs1, Fc1c(-c2ccc3ncnc(NCc4cccs4)c3c2)ccc2c1OCO2, c1cncc(CNc2nccc(-c3ccc4c(c3)OCO4)n2)c1, CC(Nc1nc(-c2cccnc2)nc2ccccc12)c1ccc(F)cc1 (stereo not drawn), COc1cc(C(=O)Nc2cccc(-c3nncn3C)c2)cc(OC)c1OC, COc1ccc(-c2nccc(NCc3ccc(C)cc3)n2)cc1
